The source of these data is paper PMC8769072, “Proteome‐scale mapping of binding sites in the unstructured regions of the human proteome” (Molecular Systems Biology, 2022).

For test [1], the target named is AP2B1 700-937, P63010.
Test [2] has as its target ANKRA2 142-313, Q9H9E1.

Sequence of AP2B1 700-937, P63010 (P63010 700-937): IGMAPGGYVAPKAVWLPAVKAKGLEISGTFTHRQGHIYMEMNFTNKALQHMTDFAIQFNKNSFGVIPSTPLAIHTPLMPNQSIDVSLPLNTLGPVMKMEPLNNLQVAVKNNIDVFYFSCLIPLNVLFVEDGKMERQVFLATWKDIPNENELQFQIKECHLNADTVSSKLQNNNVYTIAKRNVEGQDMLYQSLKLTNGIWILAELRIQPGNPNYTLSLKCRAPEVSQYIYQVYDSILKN
Sequence of ANKRA2 142-313, Q9H9E1 (Q9H9E1 142-313): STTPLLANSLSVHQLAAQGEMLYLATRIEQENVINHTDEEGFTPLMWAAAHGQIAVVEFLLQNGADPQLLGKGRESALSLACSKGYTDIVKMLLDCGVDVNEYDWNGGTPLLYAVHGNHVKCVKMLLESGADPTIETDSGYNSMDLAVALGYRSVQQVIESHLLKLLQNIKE

B1: GNAS, P84996 (peptide)
chain: LNSPAWEASGLHWSSL
For B1, the “selected by phage display” value in test [1] was “confidence 3 (active)”.

B2: ARNTL, O00327 (peptide)
chain: AGLGGPVDFSDLPWPL
Regarding B2, the “selected by phage display” value in test [1] was “confidence 2 (active)”.

B3: Q5PR19 (peptide)
chain: NLRLPSLDEQVIPARL
For B3, in test [2], the “selected by phage display” value was “confidence 2 (active)”.

B4: C16orf46, Q6P387 (peptide)
chain: VFPRPVLPSLTVSRVI
For B4, the “selected by phage display” value in test [2] was “confidence 4 (active)”.

B5: Q96NJ1 (peptide)
chain: WPASWGFPDASSTVPS
Consider B5, for which the “selected by phage display” value in test [1] is “confidence 2 (active)”.

B6: DZIP1, Q86YF9 (peptide)
chain: WQAFESQPAAPAVPMN
As to B6, the “selected by phage display” value in test [1] was “confidence 2 (active)”.

B7: TSHZ3, Q63HK5 (peptide)
chain: AAKPSLPALDPMSMLF
For B7, the “selected by phage display” value in test [2] is “confidence 3 (active)”.

B8: NOBOX, O60393 (peptide)
chain: PQPKLPYLPTFPFSMP
Turning to B8, in test [2], the “selected by phage display” value was “confidence 2 (active)”.

B9: GPR179, Q6PRD1 (peptide)
chain: PEWEVAAPWGSVGPGA
Take B9: the “selected by phage display” value in test [1] is “confidence 2 (active)”.

B10: AFTPH, Q6ULP2 (peptide)
chain: SWAAFGDQQATESHHR
For the molecule B10, the “selected by phage display” value in test [1] was “confidence 3 (active)”.

B11: SLC9A2, Q9UBY0 (peptide)
chain: TVGKNHEWNWAFVAFT
With B11, the “selected by phage display” value in test [1] was “confidence 2 (active)”.

B12: FRMPD1, Q5SYB0 (peptide)
chain: TGQDIAPRDSPEWVAF
Consider B12, for which, in test [1], the “selected by phage display” value is “confidence 3 (active)”.

B13: DBNL, Q9UJU6 (peptide)
chain: EKSPTDWALFTYEGNS
Consider B13, for which, in test [1], the “selected by phage display” value is “confidence 2 (active)”.

B14: KRR1, Q13601 (peptide)
chain: ELLTVPDGWKEPAFSK
As for B14, in test [1], the “selected by phage display” value was “confidence 3 (active)”.

B15: ZNF532, Q9HCE3 (peptide)
chain: WTAWEADALFMQRDVY
As for B15, the “selected by phage display” value in test [1] was “confidence 3 (active)”.

B16: ZNF513, Q8N8E2 (peptide)
chain: ALLLPDLSLHVPPGGA
For B16, the “selected by phage display” value in test [2] was “confidence 2 (active)”.

B17: EPS15, P42566 (peptide)
chain: ESFGGGFADFSTLSKV
B17: in test [1], the “selected by phage display” value was “confidence 3 (active)”.

B18: AGFG1, P52594 (peptide)
chain: SANADFANFDAFGQSS
In the case of B18, the “selected by phage display” value in test [1] was “confidence 3 (active)”.

B19: ANKS3, Q6ZW76 (peptide)
chain: QASLQAMSLPELSGAL
With B19, the “selected by phage display” value in test [2] is “confidence 2 (active)”.

B20: ITSN1, Q15811 (peptide)
chain: EPSTTPNNWADFSSTW
For B20, the “selected by phage display” value in test [1] was “confidence 4 (active)”.

B21: HTATSF1, O43719 (peptide)
chain: EERLRGWEAFLNAPEA
As to B21, the “selected by phage display” value in test [1] is “confidence 2 (active)”.

B22: SLC35F4, A4IF30 (peptide)
chain: FTKVEHWSSFAALPWG
In the case of B22, the “selected by phage display” value in test [1] was “confidence 2 (active)”.

B23: ZNF786, Q8N393 (peptide)
chain: WDVPAWESTQHPWPVA
As for B23, the “selected by phage display” value in test [1] is “confidence 4 (active)”.

B24: SCYL1, Q96KG9 (peptide)
chain: MGGAAASWAGWAVTGV
On to B24, for which the “selected by phage display” value in test [1] was “confidence 3 (active)”.

B25: OTP, Q5XKR4 (peptide)
chain: PGTLLPTPGLPQFPSA
Regarding B25, the “selected by phage display” value in test [2] is “confidence 2 (active)”.

B26: CGNL1, Q0VF96 (peptide)
chain: PWTAFPKPSNSQPTSP
Turning to B26, the “selected by phage display” value in test [1] was “confidence 3 (active)”.

B27: TSPOAP1, O95153 (peptide)
chain: DPGAMEPWALPTWHSW
Turning to B27, the “selected by phage display” value in test [1] is “confidence 2 (active)”.

B28: REPS1, Q96D71 (peptide)
chain: NFADFSQFEVFAASNV
Consider B28, for which the “selected by phage display” value in test [1] was “confidence 3 (active)”.

B29: FIP1L1, Q6UN15 (peptide)
chain: EWLYGGPWDVHVHSDL
Consider B29, for which the “selected by phage display” value in test [1] is “confidence 2 (active)”.

B30: BBS5, Q8N3I7 (peptide)
chain: DSDGHTDAFVAYFADG
As for B30, in test [1], the “selected by phage display” value is “confidence 2 (active)”.

B31: RHBDD3, Q9Y3P4 (peptide)
chain: WSHWEDSALPPPSLRP
For B31, the “selected by phage display” value in test [1] is “confidence 3 (active)”.

B32: HDAC5, Q9UQL6 (peptide)
chain: YTSPSLPNISLGLQAT
As to B32, the “selected by phage display” value in test [2] is “confidence 4 (active)”.

B33: ZNF831, Q5JPB2 (peptide)
chain: PWVPNWELGEPPGNAP
For B33, the “selected by phage display” value in test [1] was “confidence 3 (active)”.

B34: GORASP2, Q9H8Y8 (peptide)
chain: LPNLPNLNLNLPAPHI
Turning to B34, the “selected by phage display” value in test [2] is “confidence 2 (active)”.

B35: NUP153, P49790 (peptide)
chain: EEEMEVPVLPKISLPI
Regarding B35, the “selected by phage display” value in test [2] is “confidence 2 (active)”.

B36: NDUFB8, O95169 (peptide)
chain: HERDPWYSWDQPGLRL
B36: the “selected by phage display” value in test [1] is “confidence 3 (active)”.

B37: F8A3, P23610 (peptide)
chain: SWEAFDSHGQESSGQL
As for B37, the “selected by phage display” value in test [1] is “confidence 2 (active)”.

B38: SLCO4A1, Q96BD0 (peptide)
chain: VAAGWWAFAPPALQVL
As for B38, in test [1], the “selected by phage display” value was “confidence 2 (active)”.

B39: SLC32A1, Q9H598 (peptide)
chain: ITAWEAGWNVTNAIQG
For B39, the “selected by phage display” value in test [1] is “confidence 3 (active)”.

B40: C12orf71, A8MTZ7 (peptide)
chain: TQAQAALNFGWAFSWL
For the molecule B40, the “selected by phage display” value in test [1] was “confidence 2 (active)”.

B41: TSPO2, Q5TGU0 (peptide)
chain: MSGWAEGPRMLSWAPF
Take B41: in test [1], the “selected by phage display” value is “confidence 3 (active)”.

B42: OBSCN, Q5VST9 (peptide)
chain: EATEEGWASFSAELSH
In the case of B42, the “selected by phage display” value in test [1] was “confidence 4 (active)”.

B43: INPPL1, O15357 (peptide)
chain: SQEDWTTFTHDRIRQL
Regarding B43, in test [1], the “selected by phage display” value is “confidence 2 (active)”.

B44: ANKRD11, Q6UB99 (peptide)
chain: LSHLGQVEPVPWADAF
Take B44: the “selected by phage display” value in test [1] was “confidence 2 (active)”.

B45: FOXP3, Q9BZS1 (peptide)
chain: MPPSQLQLPTLPLVMV
In the case of B45, the “selected by phage display” value in test [2] was “confidence 2 (active)”.

B46: TEX13C, A0A0J9YWL9 (peptide)
chain: ASSPVNWAAPWANAMN
Regarding B46, the “selected by phage display” value in test [1] is “confidence 3 (active)”.

B47: KIAA0586, Q9BVV6 (peptide)
chain: SMLKLPDLPQNSVKLQ
B47: the “selected by phage display” value in test [2] was “confidence 3 (active)”.

B48: SERTAD4-AS1, Q5TG53 (peptide)
chain: MSARPSLPPLPAKPAG
Turning to B48, in test [2], the “selected by phage display” value was “confidence 2 (active)”.

B49: PHF7, Q9BWX1 (peptide)
chain: NPGLSWTDWPEPSLLE
Turning to B49, the “selected by phage display” value in test [1] was “confidence 3 (active)”.

B50: NTM-AS1, Q6ZSK4 (peptide)
chain: DSALSLPPLSLPHPHP
On to B50, for which the “selected by phage display” value in test [2] is “confidence 3 (active)”.

B51: ZNF362, Q5T0B9 (peptide)
chain: AESSQAVMSLPKLQQV
Consider B51, for which the “selected by phage display” value in test [2] was “confidence 4 (active)”.

B52: TNRC6A, Q8NDV7 (peptide)
chain: WGEPWGEPSTPATTVD
Turning to B52, the “selected by phage display” value in test [1] was “confidence 2 (active)”.

B53: PRX, Q9BXM0 (peptide)
chain: VELPALPSLPTLPTLP
For B53, the “selected by phage display” value in test [2] was “confidence 2 (active)”.

B54: NTHL1, P78549 (peptide)
chain: VPVWEPQDWQQQLVNI
Consider B54, for which the “selected by phage display” value in test [1] was “confidence 3 (active)”.

B55: EFNA3, P52797 (peptide)
chain: EKPVPTLPQFTMGPNV
With B55, the “selected by phage display” value in test [2] was “confidence 3 (active)”.

B56: DZIP1, Q86YF9 (peptide)
chain: NSISEPKGNPLAWQAF
As for B56, the “selected by phage display” value in test [1] was “confidence 3 (active)”.

B57: KMT2A, Q03164 (peptide)
chain: AEPFSSSSPTPLFPWF
Consider B57, for which, in test [1], the “selected by phage display” value is “confidence 2 (active)”.

B58: ELP2, Q6IA86 (peptide)
chain: RGVEWAAFGRDLFLAS
Consider B58, for which, in test [1], the “selected by phage display” value is “confidence 3 (active)”.

B59: SPAG5, Q96R06 (peptide)
chain: TESWMSPLAWLEKGVN
For the molecule B59, in test [1], the “selected by phage display” value was “confidence 2 (active)”.

B60: SALL1, Q9NSC2 (peptide)
chain: VGLPLPPTLPSLIPFI
As for B60, the “selected by phage display” value in test [2] was “confidence 2 (active)”.

B61: ZNF292, O60281 (peptide)
chain: FDWSSFKPMGFEVSFL
B61: the “selected by phage display” value in test [1] was “confidence 2 (active)”.

B62: SPATA31E1, Q6ZUB1 (peptide)
chain: APPFPQSTFTPWASWV
Consider B62, for which the “selected by phage display” value in test [1] is “confidence 3 (active)”.
